PubChem BioAssay (Tox21)
“And” between values parts separate entries of the source, which are not always exact repeats. Equal values may be shown once. Some compounds were tested as several samples or in several runs, with calls that do not always agree. The source made the active and inactive calls. Unless noted, the call rests on the fitted dose curve; in most records, active means well fitted curve in the direction sought with a large enough effect in the repeat runs; inconclusive means weak or mixed curves; inactive means no such curve, though single readings can be large; an effect the other way counts as inactive or inconclusive.

Experiments:
[1] = qHTS assay to test for compound auto fluorescence at 535 nm (green) in HEK293 cells (AID 720680)
[2] = qHTS assay to test for compound auto fluorescence at 460 nm (blue) in HEK293 cell free culture (AID 720681)
Method in brief: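 Blue fluorescence (Ex 405/Em 460 nm, triamterene-equivalent) was read immediately after pin transfer of compound or DMSO into medium (DMEM, 10% FBS) without cells.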

[3] = qHTS assay to test for compound auto fluorescence at 535 nm (green) in HEK293 cell free culture (AID 720682)
Method in brief: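 Green-channel intensity (Ex/Em 485/535 nm) was recorded from compound-treated wells containing only DMEM with 10% FBS. Fluorescein provided the equivalency standard.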

[4] = qHTS assay to test for compound auto fluorescence at 590 nm (red) in HEK293 cell free culture (AID 720683)
Method in brief: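 Red-channel autofluorescence of compounds in culture medium (DMEM, 10% FBS), no cells, measured at 540/590 nm. Rose Bengal sodium is the reference fluorophore for equivalence.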

[5] = qHTS assay to test for compound auto fluorescence at 590 nm (red) in HepG2 cell free culture (AID 720684)
Method in brief: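 Plate contents were MEM with 10% FBS plus test compound or DMSO, no cells. Fluorescence was recorded with 540 nm excitation and 590 nm emission.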

[6] = qHTS assay to test for compound auto fluorescence at 460 nm (blue) in HepG2 cell free culture (AID 720685)
Method in brief: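 Compound (23 nL) or DMSO pinned into cell-free MEM with 10% FBS; blue fluorescence read at 405/460 nm excitation/emission, expressed as auto-fluorescence equivalency to triamterene.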

[7] = qHTS assay to test for compound auto fluorescence at 535 nm (green) in HepG2 cell free culture (AID 720686)
[8] = qHTS assay to test for compound auto fluorescence at 460 nm (blue) in HepG2 cells (AID 720687)
Method in brief: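 Blue-channel autofluorescence (Ex/Em 405/460 nm, triamterene-equivalent) was measured after 1 hr compound exposure at 37 C, 5% CO2. Cells were HepG2, plated overnight at 37 C in MEM plus 10% FBS.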

[9] = target: Glucocorticoid receptor (Homo sapiens) (UniProt P04150); assay: qHTS assay to identify small molecule agonists of the glucocorticoid receptor (GR) signaling pathway (AID 720691; active means well fitted activation curve with a large enough effect in the signal ratio in the repeat runs, not every such curve was filed as active; inconclusive means weak or mixed curves, or effect the other way; inactive means no such curve, though single readings can be large or run the other way; the % refers to the signal ratio; further: potency means the concentration at half of the fitted maximal effect)
Glucocorticoid receptor (Homo sapiens), sequence (P04150 whole entry, looked up): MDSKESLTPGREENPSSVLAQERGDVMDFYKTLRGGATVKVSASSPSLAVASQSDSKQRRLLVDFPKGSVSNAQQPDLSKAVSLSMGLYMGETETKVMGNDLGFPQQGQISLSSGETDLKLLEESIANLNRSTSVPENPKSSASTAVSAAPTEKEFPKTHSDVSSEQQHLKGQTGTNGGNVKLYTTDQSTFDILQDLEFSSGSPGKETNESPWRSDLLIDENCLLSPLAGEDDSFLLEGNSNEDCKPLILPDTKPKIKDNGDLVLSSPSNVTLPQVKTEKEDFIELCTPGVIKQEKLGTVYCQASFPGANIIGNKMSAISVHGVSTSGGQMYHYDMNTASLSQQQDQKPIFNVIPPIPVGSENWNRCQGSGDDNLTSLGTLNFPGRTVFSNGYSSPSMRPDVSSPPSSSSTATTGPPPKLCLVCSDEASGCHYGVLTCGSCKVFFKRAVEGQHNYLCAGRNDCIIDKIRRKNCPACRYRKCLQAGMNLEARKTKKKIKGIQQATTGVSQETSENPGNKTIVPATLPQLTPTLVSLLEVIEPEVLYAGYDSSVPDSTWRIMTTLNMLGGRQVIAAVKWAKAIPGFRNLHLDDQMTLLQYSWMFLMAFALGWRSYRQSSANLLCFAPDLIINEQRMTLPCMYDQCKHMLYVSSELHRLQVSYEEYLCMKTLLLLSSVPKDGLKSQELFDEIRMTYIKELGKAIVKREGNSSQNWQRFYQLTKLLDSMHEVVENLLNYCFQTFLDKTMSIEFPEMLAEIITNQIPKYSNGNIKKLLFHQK
Method in brief: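 GR-bla HeLa cells carrying a GRE-driven beta-lactamase reporter, exposed to compounds for 18 h at 37 C. Reporter activation read as fluorescence after 2 h with LiveBLAzer B/G FRET substrate at room temperature.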

[10] = target: Glucocorticoid receptor (Homo sapiens) (UniProt P04150); assay: qHTS assay to identify small molecule antagonists of the glucocorticoid receptor (GR) signaling pathway (AID 720692; active means well fitted inhibition curve with a large enough effect in the signal ratio in the repeat runs, not every such curve was filed as active; inconclusive means weak or mixed curves, or effect the other way; inactive means no such curve, though single readings can be large or run the other way; the % refers to the signal ratio; further: potency means the concentration at half of the fitted maximal effect)
Method in brief: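 GR-bla HeLa cells carrying a GRE-driven beta-lactamase reporter received compound after 4 h plating, then dexamethasone (5 nM final). After 18 h at 37C, the FRET substrate was loaded for 2 h at room temperature and fluorescence read.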

[11] = qHTS assay to identify small molecule antagonists of the glucocorticoid receptor (GR) signaling pathway - cell viability counter screen (AID 720693); further: nearly all actives have a fitted effect of over 55% in size
[12] = qHTS assay for identifying genotoxic compounds that show differential cytotoxicity against isogenic chicken DT40 cell lines with known DNA damage response pathways - wild type cell line (AID 743012); further: nearly all actives have a fitted effect of over 60% in size; further: potency means the concentration at half of the fitted maximal effect
Method in brief: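 Wild-type DT40 cells (300/well) exposed to compounds for 40 hours at 37 C/5% CO2. Viability read by CellTiter-Glo luminescence after 30 min at room temperature.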

[13] = qHTS assay for identifying genotoxic compounds that show differential cytotoxicity against isogenic chicken DT40 cell lines with known DNA damage response pathways - Rev3 mutant cell line (AID 743014); further: nearly all actives have a fitted effect of over 55% in size; further: potency means the concentration at half of the fitted maximal effect
[14] = qHTS assay to identify small molecule antagonists of the androgen receptor (AR) signaling pathway - cell viability counter screen (AID 743033; further: nearly all actives have a fitted effect of over 45% in size)
[15] = target: Androgen receptor (Homo sapiens) (UniProt P10275); assay: qHTS assay to identify small molecule agonists of the androgen receptor (AR) signaling pathway using the MDA cell line (AID 743040; further: nearly all actives have a fitted effect of over 20% in size)
Androgen receptor (Homo sapiens), sequence (P10275 whole entry, looked up): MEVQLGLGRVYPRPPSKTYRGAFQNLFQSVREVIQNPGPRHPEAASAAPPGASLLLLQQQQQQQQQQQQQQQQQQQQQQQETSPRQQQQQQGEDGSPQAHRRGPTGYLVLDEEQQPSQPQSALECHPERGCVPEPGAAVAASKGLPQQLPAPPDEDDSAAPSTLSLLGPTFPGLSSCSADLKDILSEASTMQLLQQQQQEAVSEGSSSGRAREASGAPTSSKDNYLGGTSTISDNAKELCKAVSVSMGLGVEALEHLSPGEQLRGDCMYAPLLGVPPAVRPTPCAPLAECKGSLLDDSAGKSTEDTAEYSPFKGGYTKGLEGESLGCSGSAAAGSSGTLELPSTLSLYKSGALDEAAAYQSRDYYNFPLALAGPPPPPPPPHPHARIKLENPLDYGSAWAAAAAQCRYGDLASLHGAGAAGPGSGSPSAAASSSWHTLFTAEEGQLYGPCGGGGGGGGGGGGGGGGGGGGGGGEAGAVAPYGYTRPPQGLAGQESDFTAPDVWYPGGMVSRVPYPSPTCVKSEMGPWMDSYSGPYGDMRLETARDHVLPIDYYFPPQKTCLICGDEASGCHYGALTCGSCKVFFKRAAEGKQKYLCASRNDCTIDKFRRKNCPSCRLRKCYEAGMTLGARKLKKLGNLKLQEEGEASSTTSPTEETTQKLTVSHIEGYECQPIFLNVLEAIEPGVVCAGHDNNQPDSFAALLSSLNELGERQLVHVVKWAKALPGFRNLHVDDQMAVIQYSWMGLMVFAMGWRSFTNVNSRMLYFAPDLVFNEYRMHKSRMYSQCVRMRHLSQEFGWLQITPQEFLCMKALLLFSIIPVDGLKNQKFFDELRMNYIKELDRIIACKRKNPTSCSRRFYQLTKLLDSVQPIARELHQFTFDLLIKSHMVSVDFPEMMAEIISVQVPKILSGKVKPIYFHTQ
Method in brief: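 After a 5 h incubation at 37C and 0% CO2, MDA-kb2 reporter cells were dosed with compounds in DMSO and kept 16 h under the same conditions. Luciferase activity was then read as luminescence with ONE-Glo.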

[16] = qHTS assay to identify small molecule antagonists of the androgen receptor (AR) signaling pathway using the MDA cell line - cell viability counter screen (AID 743041; further: nearly all actives have a fitted effect of over 45% in size)
Method in brief: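 R1881-driven MDA-kb2 AR-luc cells, 3,000/well, were dosed with library compounds for 16 h; cell health came from CellTiter-Fluor fluorescence in the reporter wells.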

[17] = qHTS assay to identify small molecule antagonists of the thyroid receptor (TR) signaling pathway - cell viability counter screen (AID 743064); further: nearly all actives have a fitted effect of over 50% in size; further: potency means the concentration at half of the fitted maximal effect
Method in brief: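 In rat pituitary GH3.TRE-Luc reporter cells co-exposed to compound and 1 nM T3 for 23.5 h, cytotoxicity was assessed with CellTiter-Fluor in the same wells, read by fluorescence.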

[18] = qHTS assay for identifying genotoxic compounds that show differential cytotoxicity against isogenic chicken DT40 cell lines with known DNA damage response pathways - Rad54/Ku70 mutant cell line (AID 743015); further: nearly all actives have a fitted effect of over 60% in size; further: potency means the concentration at half of the fitted maximal effect
[19] = target: Androgen receptor (Homo sapiens) (UniProt P10275); assay: qHTS assay to identify small molecule antagonists of the androgen receptor (AR) signaling pathway (AID 743035; active means well fitted inhibition curve with a large enough effect in the signal ratio in the repeat runs, not every such curve was filed as active; inconclusive means weak or mixed curves, or effect the other way; inactive means no such curve, though single readings can be large or run the other way; the % refers to the signal ratio)
Method in brief: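 HEK293 cells stably carrying UAS-beta-lactamase reporter, 2,000/well, given compounds plus R1881 agonist and incubated 16 h at 37C. LiveBLAzer B/G FRET substrate then added for 2 h at room temperature before fluorescence reading.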

[20] = target: Androgen receptor (Homo sapiens) (UniProt P10275); assay: qHTS assay to identify small molecule antagonists of the androgen receptor (AR) signaling pathway using the MDA cell line (AID 743042; further: nearly all actives have a fitted effect of over 55% in size)
Method in brief: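 Antagonist mode: compounds plus R1881 agonist added to MDA-kb2 AR-luc cells, incubated 16 h at 37C. Luciferase reporter luminescence quantified, with multiplexed CellTiter-Fluor readout for cell viability.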
On the % scale 0 is the no-effect control and ±100 the full control effect.

Cc1occc1C(=O)Nc1ccc(C(=O)N2CCC(F)(F)/C(=C\C(=O)N3CCC(N4CCCCC4)CC3)c3ccccc32)cc1
inactive: outcome [1] | Potency [2] | outcome [3] | outcome [4] | outcome [5] | Potency [6] | outcome [7] | Potency [8] | Potency [9] | Potency [10] | Potency [11] | Potency [12] | Potency [13] | Potency [14] | Potency [15] | Potency [16]
active: Potency [17] 17 µM

CCCC(=O)O[C@]1(C(=O)COC(=O)CC)CC[C@H]2[C@@H]3CCC4=CC(=O)CC[C@]4(C)[C@H]3[C@@H](O)C[C@@]21C
inactive: outcome [1] | Potency [2] | outcome [3] | outcome [4] | outcome [5] | Potency [6] | outcome [7] | Potency [8] | Potency [11] | Potency [12] | Potency [13] | Potency [18] | Potency [14] | Potency [19] | Potency [16] | Potency [20] | Potency [17]
active: Potency [9] 0.301 µM

Oc1cc(O)c(Cl)cc1Cl
inactive: outcome [1] | Potency [2] | outcome [3] | outcome [4] | outcome [5] | Potency [6] | outcome [7] | Potency [8] | Potency [9] | Potency [10] | Potency [11] | Potency [12] | Potency [13] | Potency [14] | Potency [16] | Potency [17]

CC(C)C(=O)O
inactive: outcome [1] | Potency [2] | outcome [3] | outcome [4] | outcome [5] | Potency [6] | outcome [7] | Potency [8] | Potency [9] | Potency [10] | Potency [11] | Potency [12] | Potency [13] | Potency [14]

COc1ccc(C(=O)c2cccc(O)c2)c(OC)c1
inactive: outcome [1] | Potency [2] | outcome [3] | outcome [4] | outcome [5] | Potency [6] | outcome [7] | Potency [8] | Potency [9] | Potency [11] | Potency [12] | Potency [13] | Potency [14] | Potency [17]

C[C@@H]1C[C@H]2[C@@H]3CCC4=CC(=O)C=C[C@]4(C)[C@@]3(F)[C@@H](O)C[C@]2(C)[C@H]1C(=O)CO
active: Potency [9] 0.0085 µM [inconclusive] | Potency [12] 13.3 µM | Potency [18] 26.6 µM
inactive: outcome [1] | Potency [2] | outcome [3] | outcome [4] | outcome [5] | Potency [6] | outcome [7] | Potency [8] | Potency [11] | Potency [14] | Potency [16] | Potency [17]

O=C(OCCOCCO)c1ccccc1Nc1cccc(C(F)(F)F)c1
inactive: fluorescence, % of fluorescein [1] -0.0064% [at 18.6 µM] | fluorescence, % of fluorescent control [2] -0.158% [at 18.6 µM] | activity change [3] 0.0151% [at 18.6 µM] | fluorescence, % of fluorescent control [4] -0.579% [at 18.6 µM] | fluorescence, % of Rose Bengal [5] -0.0242% [at 18.6 µM] | fluorescence, % of fluorescent control [6] -0.0111% [at 18.6 µM] | fluorescence, % of fluorescein control [7] 0.0209% [at 18.6 µM] | fluorescence, % of fluorescent control [8] -0.0068% [at 18.6 µM] | Potency [9] | Potency [11] | Potency [13] | Potency [14] | Potency [16]

Cc1nc2ccccn2c(=O)c1CCN1CCC(C(=O)c2ccc(F)cc2)CC1
inactive: outcome [1] | Potency [2] | outcome [3] | outcome [4] | outcome [5] | Potency [6] | outcome [7] | Potency [8] | Potency [9] | Potency [11] | Potency [13] | Potency [14] | Potency [16] | Potency [17]

Cc1cc(O)c(C(C)C)cc1Cl
inactive and 61.1 µM (active): Potency [13]
inactive: outcome [1] | Potency [2] | outcome [3] | outcome [4] | outcome [5] | Potency [6] | outcome [7] | Potency [8] | Potency [9] | Potency [11] | Potency [12] | Potency [14] | Potency [16] | Potency [17]

NC(=O)Nc1ccc(Cl)c(Cl)c1
active: Potency [10] 48.9 µM | Potency [13] 60.9 µM | Potency [18] 60.9 µM
inactive: outcome [1] | Potency [2] | outcome [3] | outcome [4] | outcome [5] | Potency [6] | outcome [7] | Potency [8] | Potency [11] | Potency [14] | Potency [16] | Potency [17]

CC(=O)OCC(=O)[C@@]12OC(C)(C)O[C@@H]1C[C@H]1[C@@H]3C[C@H](F)C4=CC(=O)C=C[C@]4(C)[C@@]3(F)[C@@H](O)C[C@@]12C
active: Potency [9] 0.0064 µM
inactive: fluorescence, % of fluorescein [1] -0.0611% [at 18.6 µM] | fluorescence, % of fluorescent control [2] -0.0905% [at 18.6 µM] | activity change [3] -0.0593% [at 18.6 µM] | fluorescence, % of fluorescent control [4] 0.389% [at 18.6 µM] | fluorescence, % of Rose Bengal [5] -0.181% [at 18.6 µM] | fluorescence, % of fluorescent control [6] -0.0666% [at 18.6 µM] | fluorescence, % of fluorescein control [7] -0.0467% [at 18.6 µM] | fluorescence, % of fluorescent control [8] 0.231% [at 18.6 µM] | Potency [11] | Potency [12] | Potency [13] | Potency [18] | Potency [16]

Cc1ccc(/C=N/n2c(-c3ccccc3)csc2=S)cc1
active: Potency [12] 26.6 µM
inactive: outcome [1] | Potency [2] | outcome [3] | outcome [4] | outcome [5] | Potency [6] | outcome [7] | Potency [8] | Potency [9] | Potency [11] | Potency [14] | Potency [16] | Potency [17]

O=C(O)c1snc(Cl)c1Cl
inactive: outcome [1] | Potency [2] | outcome [3] | outcome [4] | outcome [5] | Potency [6] | outcome [7] | Potency [8] | Potency [9] | Potency [11] | Potency [14] | Potency [16]
active: Potency [12] 61.1 µM | Potency [13] 61.1 µM | Potency [18] 61.1 µM

CCCCCCCCCCCC[N+](C)(C)CC(=O)[O-]
inactive: outcome [1] | Potency [2] | outcome [3] | outcome [4] | outcome [5] | Potency [6] | outcome [7] | Potency [8] | Potency [9] | Potency [16]
active: Potency [12] 27.3 µM | Potency [13] 27.3 µM | Potency [18] 61.1 µM

CCOC(=O)c1ccccc1OC
inactive: outcome [1] | Potency [2] | outcome [3] | outcome [4] | outcome [5] | Potency [6] | outcome [7] | Potency [8] | Potency [11] | Potency [12] | Potency [13] | Potency [18] | Potency [14] | Potency [16]
